The full data set covers some 7,900 targets. This sample favours those with a hit. About 0.6% of all pairs of compound and target were hits.

For 22 targets, log2 fold change results are on record in the supplement of paper PMC10849652.

UniProt Q96G97, sequence (Q96G97 whole entry, looked up): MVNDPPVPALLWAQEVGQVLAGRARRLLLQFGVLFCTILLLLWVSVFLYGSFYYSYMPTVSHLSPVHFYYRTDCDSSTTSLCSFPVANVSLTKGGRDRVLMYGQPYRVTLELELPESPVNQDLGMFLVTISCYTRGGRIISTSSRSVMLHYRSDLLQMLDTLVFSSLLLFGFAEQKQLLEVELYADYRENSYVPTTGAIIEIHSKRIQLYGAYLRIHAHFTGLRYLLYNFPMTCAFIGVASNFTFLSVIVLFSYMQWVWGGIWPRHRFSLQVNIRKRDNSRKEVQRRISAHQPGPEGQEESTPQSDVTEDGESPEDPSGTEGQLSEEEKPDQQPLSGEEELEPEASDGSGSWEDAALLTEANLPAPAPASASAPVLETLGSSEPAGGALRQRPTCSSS
UniProt O95433, sequence (O95433 whole entry, looked up): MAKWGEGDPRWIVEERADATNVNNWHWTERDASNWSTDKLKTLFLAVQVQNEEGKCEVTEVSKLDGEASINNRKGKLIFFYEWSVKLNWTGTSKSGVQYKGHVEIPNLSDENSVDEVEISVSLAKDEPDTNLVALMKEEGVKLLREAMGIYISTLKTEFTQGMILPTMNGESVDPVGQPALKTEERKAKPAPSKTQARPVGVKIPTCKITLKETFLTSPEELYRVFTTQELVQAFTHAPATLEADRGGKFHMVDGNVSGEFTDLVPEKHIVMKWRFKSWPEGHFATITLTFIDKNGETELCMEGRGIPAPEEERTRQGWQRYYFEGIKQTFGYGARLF
UniProt Q99798, sequence (Q99798 whole entry, looked up): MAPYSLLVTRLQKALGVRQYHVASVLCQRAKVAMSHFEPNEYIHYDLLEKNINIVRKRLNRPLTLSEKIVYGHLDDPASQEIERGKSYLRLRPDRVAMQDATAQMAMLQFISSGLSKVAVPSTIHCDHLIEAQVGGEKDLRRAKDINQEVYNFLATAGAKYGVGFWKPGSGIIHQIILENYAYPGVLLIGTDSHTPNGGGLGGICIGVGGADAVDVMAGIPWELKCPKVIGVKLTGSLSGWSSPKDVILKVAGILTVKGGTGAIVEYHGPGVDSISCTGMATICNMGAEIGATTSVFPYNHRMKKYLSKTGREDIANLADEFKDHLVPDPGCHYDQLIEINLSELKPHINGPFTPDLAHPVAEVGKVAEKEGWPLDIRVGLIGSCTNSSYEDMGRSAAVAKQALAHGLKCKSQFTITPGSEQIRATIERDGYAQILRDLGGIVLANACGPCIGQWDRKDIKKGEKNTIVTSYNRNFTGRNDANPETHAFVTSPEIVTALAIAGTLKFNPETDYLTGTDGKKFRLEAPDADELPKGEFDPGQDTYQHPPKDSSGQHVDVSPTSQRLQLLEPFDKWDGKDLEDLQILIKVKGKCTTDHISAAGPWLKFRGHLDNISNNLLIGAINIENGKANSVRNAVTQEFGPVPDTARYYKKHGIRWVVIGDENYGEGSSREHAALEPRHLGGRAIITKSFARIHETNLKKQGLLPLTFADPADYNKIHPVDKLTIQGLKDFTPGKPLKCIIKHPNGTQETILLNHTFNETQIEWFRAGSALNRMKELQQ
UniProt Q9NYF8, sequence (Q9NYF8 whole entry, looked up): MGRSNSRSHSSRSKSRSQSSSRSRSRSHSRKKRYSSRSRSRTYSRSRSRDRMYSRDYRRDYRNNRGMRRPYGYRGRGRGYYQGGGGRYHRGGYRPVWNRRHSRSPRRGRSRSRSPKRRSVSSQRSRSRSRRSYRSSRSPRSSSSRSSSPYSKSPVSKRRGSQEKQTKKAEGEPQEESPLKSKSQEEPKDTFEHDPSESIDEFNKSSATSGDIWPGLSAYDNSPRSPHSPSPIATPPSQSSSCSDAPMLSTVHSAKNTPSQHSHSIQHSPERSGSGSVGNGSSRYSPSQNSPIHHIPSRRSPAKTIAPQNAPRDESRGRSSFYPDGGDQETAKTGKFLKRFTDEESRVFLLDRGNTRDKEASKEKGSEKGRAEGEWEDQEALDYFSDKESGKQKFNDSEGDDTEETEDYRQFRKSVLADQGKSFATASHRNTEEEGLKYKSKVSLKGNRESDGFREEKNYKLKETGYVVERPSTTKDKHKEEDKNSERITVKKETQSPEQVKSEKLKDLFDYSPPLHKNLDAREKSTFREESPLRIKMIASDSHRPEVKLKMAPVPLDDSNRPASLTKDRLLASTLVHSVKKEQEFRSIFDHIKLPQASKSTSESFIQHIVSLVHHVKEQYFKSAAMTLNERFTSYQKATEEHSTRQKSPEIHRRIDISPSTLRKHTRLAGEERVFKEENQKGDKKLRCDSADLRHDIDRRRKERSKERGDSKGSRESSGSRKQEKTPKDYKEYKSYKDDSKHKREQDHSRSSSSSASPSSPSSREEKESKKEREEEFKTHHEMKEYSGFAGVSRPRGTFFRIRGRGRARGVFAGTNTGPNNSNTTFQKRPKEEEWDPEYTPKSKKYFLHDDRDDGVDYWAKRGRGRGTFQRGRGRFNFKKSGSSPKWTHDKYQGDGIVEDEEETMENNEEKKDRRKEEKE
UniProt P54707, sequence (P54707 whole entry, looked up): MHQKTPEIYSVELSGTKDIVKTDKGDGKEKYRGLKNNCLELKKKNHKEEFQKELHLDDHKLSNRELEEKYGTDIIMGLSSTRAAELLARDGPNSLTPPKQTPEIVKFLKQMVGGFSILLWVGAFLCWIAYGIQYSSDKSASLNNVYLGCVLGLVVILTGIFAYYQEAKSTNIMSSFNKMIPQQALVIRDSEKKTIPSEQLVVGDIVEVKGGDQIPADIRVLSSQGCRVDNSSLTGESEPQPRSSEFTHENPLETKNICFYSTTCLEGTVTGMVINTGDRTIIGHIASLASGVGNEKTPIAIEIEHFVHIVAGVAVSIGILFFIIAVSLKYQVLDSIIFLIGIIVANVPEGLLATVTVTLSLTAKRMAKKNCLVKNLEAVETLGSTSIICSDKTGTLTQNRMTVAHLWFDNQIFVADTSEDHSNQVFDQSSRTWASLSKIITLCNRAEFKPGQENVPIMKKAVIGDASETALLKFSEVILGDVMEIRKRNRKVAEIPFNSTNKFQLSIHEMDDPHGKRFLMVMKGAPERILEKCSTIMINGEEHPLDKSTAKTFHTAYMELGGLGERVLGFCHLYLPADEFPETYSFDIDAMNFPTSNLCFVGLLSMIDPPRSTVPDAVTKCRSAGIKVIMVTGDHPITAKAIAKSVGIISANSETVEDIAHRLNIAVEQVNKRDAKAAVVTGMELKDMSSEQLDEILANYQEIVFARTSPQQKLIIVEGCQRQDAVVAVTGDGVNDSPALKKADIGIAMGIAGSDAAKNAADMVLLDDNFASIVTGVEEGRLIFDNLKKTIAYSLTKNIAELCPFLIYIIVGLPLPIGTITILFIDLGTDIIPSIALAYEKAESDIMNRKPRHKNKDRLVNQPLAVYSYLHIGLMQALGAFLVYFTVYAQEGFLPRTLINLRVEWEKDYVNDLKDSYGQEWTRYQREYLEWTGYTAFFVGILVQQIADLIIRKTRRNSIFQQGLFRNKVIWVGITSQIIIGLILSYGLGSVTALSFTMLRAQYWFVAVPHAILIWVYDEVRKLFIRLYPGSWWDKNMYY
UniProt P30043, sequence (P30043 whole entry, looked up): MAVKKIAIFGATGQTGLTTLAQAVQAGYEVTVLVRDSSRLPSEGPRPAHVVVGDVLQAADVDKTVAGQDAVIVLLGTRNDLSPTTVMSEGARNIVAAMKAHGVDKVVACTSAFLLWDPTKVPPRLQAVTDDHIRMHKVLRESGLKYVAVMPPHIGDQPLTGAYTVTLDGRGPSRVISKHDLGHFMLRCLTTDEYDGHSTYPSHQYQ
UniProt Q92560, sequence (Q92560 whole entry, looked up): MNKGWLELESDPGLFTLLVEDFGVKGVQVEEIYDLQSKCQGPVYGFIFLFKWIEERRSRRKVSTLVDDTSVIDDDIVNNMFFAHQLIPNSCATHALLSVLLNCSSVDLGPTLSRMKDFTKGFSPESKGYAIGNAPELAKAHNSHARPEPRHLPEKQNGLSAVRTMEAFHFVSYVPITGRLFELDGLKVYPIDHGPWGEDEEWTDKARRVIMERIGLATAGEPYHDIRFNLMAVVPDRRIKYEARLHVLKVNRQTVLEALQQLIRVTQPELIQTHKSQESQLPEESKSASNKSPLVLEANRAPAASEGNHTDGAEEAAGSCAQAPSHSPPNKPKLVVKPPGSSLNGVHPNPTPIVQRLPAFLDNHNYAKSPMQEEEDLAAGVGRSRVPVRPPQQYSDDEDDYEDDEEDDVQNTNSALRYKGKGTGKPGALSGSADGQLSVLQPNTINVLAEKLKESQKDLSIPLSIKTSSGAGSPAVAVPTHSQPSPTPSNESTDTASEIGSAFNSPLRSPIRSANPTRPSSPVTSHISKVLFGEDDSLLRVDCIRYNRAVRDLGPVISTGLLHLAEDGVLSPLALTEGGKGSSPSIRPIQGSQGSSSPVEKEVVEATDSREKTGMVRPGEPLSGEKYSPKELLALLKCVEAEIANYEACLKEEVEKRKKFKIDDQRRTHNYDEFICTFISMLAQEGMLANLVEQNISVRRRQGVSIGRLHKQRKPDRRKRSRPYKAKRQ
UniProt Q8WUW1, sequence (Q8WUW1 whole entry, looked up): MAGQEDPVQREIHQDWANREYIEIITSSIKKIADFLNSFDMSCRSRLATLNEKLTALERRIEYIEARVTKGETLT
UniProt Q8N6D5, sequence (Q8N6D5 whole entry, looked up): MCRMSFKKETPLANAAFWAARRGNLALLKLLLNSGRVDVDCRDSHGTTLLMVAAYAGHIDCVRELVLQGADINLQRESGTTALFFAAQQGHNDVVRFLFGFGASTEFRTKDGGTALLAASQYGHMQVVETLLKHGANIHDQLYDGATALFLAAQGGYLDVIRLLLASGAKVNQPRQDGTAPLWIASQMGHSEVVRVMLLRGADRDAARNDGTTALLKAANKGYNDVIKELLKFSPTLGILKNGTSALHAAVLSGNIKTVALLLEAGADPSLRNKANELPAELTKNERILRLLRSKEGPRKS
UniProt P55957, sequence (P55957 whole entry, looked up): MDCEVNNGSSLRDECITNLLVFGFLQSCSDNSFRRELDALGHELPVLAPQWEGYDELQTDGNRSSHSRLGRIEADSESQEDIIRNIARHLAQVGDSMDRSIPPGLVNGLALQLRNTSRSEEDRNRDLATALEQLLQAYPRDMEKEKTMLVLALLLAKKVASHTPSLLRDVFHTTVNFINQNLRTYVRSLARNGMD

Compound in the experiment: Cc1sc2c(c1C)C(c1ccc(Cl)cc1)=N[C@@H](CC(=O)OC(C)(C)C)c1nnc(C)n1-2
Kind of experiment: log2 fold change, soluble protein after heating vs DMSO (PISA); higher = thermal stabilisation; K562 cells, 10 uM, 30 min; active = over 0.2 and 3.5 SD of the protein, either way, in both replicates (recomputed). In short, it runs like this:
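Soluble protein was quantified by TMTpro 16plex LC-MS/MS after channel sums were equalised. It was obtained as the supernatant after 21,000xg for 90 min from pooled aliquots of K562 cells (2×10^6 cells/mL, 10 μM compound, 30 min) heated for 3 min across 48°C-58°C and extracted in PBS with 0.5% NP-40 at 4°C. Thermal stability values are relative to control samples and come from duplicates. They are given as log2 fold changes.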
As for AUH (UniProt Q13825), the log2 fold change is -0.042 (inactive).

Take BZW2 (UniProt Q9Y6E2): the log2 fold change was -0.033 (inactive).

For the target ANP32E (UniProt Q9BTT0), the log2 fold change was -0.012 (inactive).

For B4GALNT1 (UniProt Q00973), the log2 fold change was -0.102 (inactive).

For BAP1 (UniProt Q92560), the log2 fold change was 0.066 (inactive).

Take ATP12A isoform 2 (UniProt P54707): the log2 fold change is -0.044 (inactive).

Regarding BRK1 isoform 2 (UniProt Q8WUW1), the log2 fold change is -0.055 (inactive).

On to ARAF (UniProt P10398), for which the log2 fold change was 0.022 (inactive).

For the target AP2S1 (UniProt P53680), the log2 fold change is 0.037 (inactive).

Regarding BSCL2 isoform 4 (UniProt Q96G97), the log2 fold change was 0.027 (inactive).

As for AKAP8 (UniProt O43823), the log2 fold change is -0.018 (inactive).

Consider ANKRD29 (UniProt Q8N6D5), for which the log2 fold change was -0.029 (inactive).

As to BID isoform 2 (UniProt P55957), the log2 fold change was -0.076 (inactive).

Turning to ACO2 (UniProt Q99798), the log2 fold change was -0.023 (inactive).

As to ALKBH4 (UniProt Q9NXW9), the log2 fold change is 0.079 (inactive).

For the target ARFGAP2 (UniProt Q8N6H7), the log2 fold change was -0.033 (inactive).

As to AHSA1 (UniProt O95433), the log2 fold change is -0.024 (inactive).

As to AGPAT3 isoform 3 (UniProt Q9NRZ7), the log2 fold change is -0.048 (inactive).

With ACAD9 (UniProt Q9H845), the log2 fold change was 0.022 (inactive).

Take BCLAF1 (UniProt Q9NYF8): the log2 fold change is -0.013 (inactive).

As for BLVRB (UniProt P30043), the log2 fold change was -0.006 (inactive).

As to ADPRHL2 (UniProt Q9NX46), the log2 fold change is -0.057 (inactive).
